Screens as filed in PubChem BioAssay.
Shown are actives, neighbours in structure and some others; about 1.5% of the full set was active somewhere.
GLD-1 TGE inh – GLD-1/TGE RNA complex disruptors, primary screen, biochemical, fluorescence polarization. Female germline-specific tumor suppressor gld-1 (Caenorhabditis elegans), Q17339. purified GLD-1 + fluorescein TGE RNA. inhibition, % at 5.96 µM. actives 0.44% (n = 320,000). AID 2280, 2010;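 active means percent inhibition above a per-plate cutoff, the plate mean of test compounds plus 3 SD, cut at about 30% in these data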;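 further: 0% = DMSO wells with GLD-1 and probe and 100% = wells lacking GLD-1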
MEX-5 binding – MEX-5 zinc finger RNA-binding disruptors – biochemical, C. elegans, fluorescence polarization, MLPCN library, primary screen. activity score (negative = inhibition of binding), % at 10 µM. AID 1832, 2009. actives 0.38% (n = 300,000). MEX-5/FITC-TCR2 RNA binding; hits give low values;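 active means inhibition past about -25% in most replicates, and total fluorescence under double the plate's negative control median, limit read from the data; inconclusive means replicates evenly split on the limit, or fluorescence at least double controls; inactive means too little inhibition in most replicates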;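 further: 0% = DMSO and -100% = 5 µM competing unlabeled TCR2 RNA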
Bcl-xL primary – inhibitors of human Bcl-xL, primary screen, biochemical, fluorescence polarization, HTS | inhibition, % at 10.9 µM | GST-Bcl-xL / FITC-Bim BH3 peptide fluorescence polarization | Bcl-2-like protein 1 (Homo sapiens), Q07817 | actives 0.7% (n = 320,000);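 active means inhibition above the mean of all tested compounds plus 3 SD, cutoff set per campaign, cut at about 30% in these data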;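 further: 0% = DMSO wells and 100% = unlabeled Bim-BH3 peptide competitor; inhibitors lower millipolarization by displacing the labeled peptide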
Target sequence (Q07817 whole entry, looked up): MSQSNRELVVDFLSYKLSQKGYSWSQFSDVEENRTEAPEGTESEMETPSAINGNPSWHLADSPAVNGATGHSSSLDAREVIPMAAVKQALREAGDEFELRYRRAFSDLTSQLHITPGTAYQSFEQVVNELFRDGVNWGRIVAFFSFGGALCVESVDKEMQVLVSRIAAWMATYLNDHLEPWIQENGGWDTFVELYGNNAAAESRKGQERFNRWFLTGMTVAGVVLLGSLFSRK
MCL1-BIM inh – inhibitors of MCL1 binding to BIM-BH3, primary screen, biochemical, fluorescence polarization; inhibition, % at 10.9 µM; AID 2057, 2009; GST-MCL1 / FITC-Bim-BH3 fluorescence polarization; actives 0.68% (n = 320,000);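 active means inhibition above the mean inhibition of all tested compounds plus 3 SD, set per campaign, cut at about 40% in these data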;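 further: 0% = DMSO wells and 100% = unlabeled Bim-BH3 peptide control; higher means more loss of mP so more displacement of Bim peptide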
eLon inh – inhibitors of E. coli Lon protease, primary screen, biochemical, fluorescence polarization | P0A9M0 | AID 602123, 2011 | actives 0.42% (n = 360,000) | inhibition, % at 7.94 µM | purified E. coli Lon protease; in the data active means inhibition above about 13%, passing the limit was not always enough;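 further: 0% = enzyme with probe and DMSO and 100% = no enzyme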
EBV gp42 block – Epstein-Barr virus gp42 inhibitors, primary screen, biochemical, uHTS, fluorescence polarization; Glycoprotein 42 (Epstein-Barr virus (strain AG876)), Q1HVG2; Fluorescence polarization binding assay, mP read-out; inhibition, % (tested at 21.74 µM); actives 0.42% (n = 220,000); AID 1085, 2008; in the data active means inhibition above about 50%
Target sequence (Q1HVG2 whole entry, looked up): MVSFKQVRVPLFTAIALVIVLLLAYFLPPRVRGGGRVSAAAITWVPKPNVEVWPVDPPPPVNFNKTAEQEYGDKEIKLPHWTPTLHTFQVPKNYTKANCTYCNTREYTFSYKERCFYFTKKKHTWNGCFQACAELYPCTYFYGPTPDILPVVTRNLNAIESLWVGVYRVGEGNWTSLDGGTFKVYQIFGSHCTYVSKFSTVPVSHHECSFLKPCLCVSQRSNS
BCLXL inh confirm – Bcl-xL inhibitors blocking Bim BH3 binding, confirmation, counter-screen for MCL1 inhibitor project, biochemical, fluorescence polarization; shares compounds with MCL1-BIM inh; GST-Bcl-xL / FITC-Bim BH3 peptide FP binding; inhibition, % at 10.9 µM; actives 54% (n = 1,700);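 active means inhibition above a cutoff equal to the mean inhibition of all tested compounds plus 3 SD, cut at about 30% in these data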;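 further: 0% = DMSO wells and 100% = unlabeled Bim BH3 control peptide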
MCL1 BIM confirm – inhibitors of MCL1 binding to BIM-BH3, confirmation, biochemical, fluorescence polarization, triplicate; shares compounds with MCL1-BIM inh; GST-MCL1 / FITC-Bim-BH3 fluorescence polarization; inhibition, % at 10.9 µM; actives 61% (n = 1,700); AID 2168, 2009;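 active means inhibition above the average of all tested compounds plus 3 SD, cut at about 40% in these data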;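 further: 0% = DMSO wells and 100% = unlabeled Bim-BH3 control peptide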
GLD1 RNA confirm – GLD-1/TGE RNA binding inhibitors, retest, confirmation, biochemical, fluorescence polarization, triplicate | shares compounds with GLD-1 TGE inh | GLD-1/FL-TGE RNA fluorescence polarization | inhibition, % at 5.96 µM | actives 10% (n = 550);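 active means average inhibition across triplicates above the hit cutoff set in the primary screen, cut at about 32% in these data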;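 further: 0% = GLD-1 with RNA probe and DMSO and 100% = wells lacking GLD-1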
E coli Lon conf – E. coli Lon protease inhibitor retest, confirmation, biochemical, fluorescence polarization; shares compounds with eLon inh; purified E. coli Lon; inhibition, % at 7.94 µM; actives 31% (n = 1,400); AID 602230, 2012; in the data active means inhibition above about 16%;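 further: 0% = enzyme with probe and DMSO and 100% = no enzyme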
* = called active by the depositor; ? = inconclusive; / = no result given; + = active, no number.

SMILES	GLD-1 TGE inh	MEX-5 binding	Bcl-xL primary	MCL1-BIM inh	eLon inh	EBV gp42 block	BCLXL inh confirm	MCL1 BIM confirm	E coli Lon conf	others
O=C(CSc1nnc(-c2cccnc2)n1CCN1CCCCC1)Nc1cccc(Cl)c1	5	1	0	3	11	-7	/	/	/
Cc1ccc(C=Nc2cccnc2N)cc1	80*	-8	60*	70*	+	4	11	13	5
CSCC(C)N1CCC(Oc2cccc(C(=O)NCc3ccccn3)c2)CC1 (centres undefined)	16	-29*	48*	56*	17*	/	56*	70*	-319
O=c1cc(-c2ccc(O)c(O)c2)oc2ccc3ccccc3c12	/	/	/	/	-3	/	/	/	/
COc1cccc(=O)c2c(C)n(-c3ccc(C(=O)O)cc3)c(C)c12	38*	-11	68*	91*	27*	13	21	29	11	GLD1 RNA confirm=14
NC(=S)n1[nH]c(-c2ccc([N+](=O)[O-])cc2)c(N=Nc2ccc(O)cc2)c1=O	-3	-3	10	9	-3	19	/	/	/
OC(c1cc(F)cc(Cl)c1)c1ncc(-c2ccc3ccccc3c2)[nH]1 (centres undefined)	/	/	/	/	6	/	/	/	/
O=C1C2=C(SCCS2)C(=O)N1CCCO	75*	-22	87*	92*	41*	117*	74*	94*	55*	GLD1 RNA confirm=49*
Cc1ccc(N2CCN(c3ccc(NCc4nc5ccccc5n4C)cc3)CC2)cc1	63*	4	74*	90*	45*	7	52*	48*	5	GLD1 RNA confirm=63*
Nc1c(NCc2ccccc2)c(=O)[nH]c(=O)n1Cc1ccccc1	86*	-18	70*	88*	15*	7	8	15	16
O=C(COC(=O)c1ccco1)Nc1nc2c(F)c(F)c(F)cc2s1	1	1	0	6	-5	/	/	/	/
CCS(=O)(=O)NCc1ccc2c(c1)cc(C)n2C	9	2	7	4	-2	0	/	/	/
CCCCN1CC(=O)N2[C@H]3c4cc(Cl)ccc4OC[C@@H]3[C@H](C(=O)OCC)[C@]2(C)C1=O	-2	/	-3	-2	3	/	/	/	/
COCCNC(=O)C1(C)CCCN(Cc2sc(C)nc2C)C1 (centres undefined)	/	/	/	/	-4	/	/	/	/
O=c1c2cc(Br)ccc2nc2n1CCCCC2	2	-1	9	6	-3	4	/	/	/
COc1ccc(C2C=C(c3ccc(C)cc3)Nc3ncnn32)cc1 (centres undefined)	/	-6	/	/	0	38	/	/	/
CCc1ccc(NC(=O)COC(=O)CC2CCCC2)cc1	5	/	/	/	-2	/	/	/	/
CCN(CC)C(=O)C1c2ccccc2Oc2ccccc21	169*	?	195*	+	+	/	91*	126*	-51
O=C(CSc1nc(-c2ccc(F)cc2)nc2ccc(F)cc12)Nc1cccc(C(=O)O)c1	-6	4	5	1	-2	9	/	/	/
O=[N+]([O-])c1cc(Cl)cc(/C=N\Nc2ccccn2)c1O	1	0	4	14	-7	-21	/	/	/
Cc1[nH]c(=O)c(C#N)c2c1COC(C)(C)C2	3	3	0	1	1	-21	/	/	/
N#Cc1ccccc1OCC(=O)NNC(=O)CNC(=O)c1cccc(Br)c1	0	/	1	10	0	/	/	/	/	GLD1 RNA confirm=1
CC1(C)CC(=O)C(C=Nc2cccnc2/N=C/C2=C(O)CC(C)(C)CC2=O)=C(O)C1	118*	-5	58*	63*	52*	6	8	2	-3
CCOc1ccc(/C(O)=C2/C(=O)C(=O)N(c3ccccn3)C2c2ccc(Cl)cc2)c(C)c1 (centres undefined)	/	-8	/	/	0	/	/	/	/
O=c1ccc2cc3c4c(c2o1)CCCN4CCC3	89*	?	97*	105*	80*	129*	155*	182*	22*
SMILES	GLD-1 TGE inh	MEX-5 binding	Bcl-xL primary	MCL1-BIM inh	eLon inh	EBV gp42 block	BCLXL inh confirm	MCL1 BIM confirm	E coli Lon conf	others
COc1ccc(C(CC(=O)N2CCCCC2)c2c(OC)cc(OC)c3c(-c4ccccc4)cc(=O)oc23)cc1 (centres undefined)	5	3	11	32	17	34	/	/	/
CC1(C)CC(=O)C(C=Nc2ccc(C(=O)c3ccccc3)cc2N=CC2=C(O)CC(C)(C)CC2=O)=C(O)C1	104*	-5	67*	80*	13*	2	6	16	-20
C(=C\c1ccccc1)/CN1CCN(C(c2ccnc3ccccc23)c2nnnn2C2CCCC2)CC1 (centres undefined)	/	/	/	/	-11	/	/	/	/
O=C(O)c1ccc(N=Cc2c(O)ccc3oc4c(c23)CCCC4)cc1	10	-3	4	4	13	-4	/	/	/
O=C1c2ccccc2-c2onc3ccc(NCc4ccco4)c1c23	165*	-77*	165*	199*	128*	130*	162*	188*	118*
c1ccc2[nH]c3cc4ncnc4cc3nc2c1	+	-81*	+	+	153*	+	+	+	+
CC1CCCCN1C(=O)Cn1nnc(-c2cccnc2)n1 (centres undefined)	74*	-16	85*	91*	26*	46	73*	110*	0
